Results on 24 compounds are retold here after PubChem BioAssay (NCATS).

For assay [1] the following is noted: Ebola virus entry assay, green fluorescence channel.
The conditions of assay [2]: Ebola virus entry assay, blue channel fluorescence.
For assay [3] the following is noted: Ebola virus entry assay, green fluorescence channel. This is another data set of the same source.
The conditions of assay [4]: Ebola virus entry assay, ratio channel readout.
For assay [5] the following is noted: Ebola virus entry assay, blue channel fluorescence. The source holds these as a separate data set.
The conditions of assay [6]: Ebola virus entry assay, ratio channel.

Unmarked numbers belong to inactive results. For part of these data: Measured potencies and affinities stand elsewhere. The source made the active and inactive calls.
For efficacy in this document: 0% is about no effect.

As to `N[C@@H](C(=O)N[C@@H]1C(=O)N2C(C(=O)O)=C(Cl)CS[C@H]12)c1ccccc1`, the efficacy in assay [1] is 26%. The compound was classed as inactive in assay [2], in assay [3], in assay [4], in assay [5] and in assay [6].
With `Cc1cn([C@H]2C=C[C@@H](CO)O2)c(=O)[nH]c1=O`, in assay [1], the efficacy is 10.9%. Also, the compound was called inactive in assay [2], in assay [3], in assay [4], in assay [5] and in assay [6].
In the case of `CC(C)NCC(O)COc1ccc(CCOCC2CC2)cc1` (centres undefined), the efficacy in assay [1] is 65%. Also, the outcome in assay [2], in assay [3] and in assay [4] was inactive. For the same compound, the half-maximal activity concentration (AC50) in assay [5] is 14.1 µM (active); in assay [6] it was 11.2 µM (active).
Regarding `CNS(=O)(=O)CCc1ccc2[nH]cc(C3CCN(C)CC3)c2c1`, in assay [1], the efficacy was -15%. The outcome in assay [2], in assay [3], in assay [4], in assay [5] and in assay [6] was inactive.
For the compound `CCOC(=O)Nc1ccc2c(c1)N(C(=O)CCN1CCOCC1)c1ccccc1S2`, the efficacy in assay [1] was 62.7%. Further, the compound was classed as inactive in assay [2], in assay [3], in assay [4], in assay [5] and in assay [6].
For `CCCCN1C[C@H](O)[C@@H](O)[C@H](O)[C@H]1CO`, in assay [1], the efficacy was 19.9%. The outcome in assay [2], in assay [3], in assay [4], in assay [5] and in assay [6] was inactive.
Turning to `Cc1ccc(S(=O)(=O)NC(=O)NN2CC3CCCC3C2)cc1` (centres undefined), the efficacy in assay [1] is -32.1%. In addition, the compound was called inactive in assay [2], in assay [3], in assay [4], in assay [5] and in assay [6].
In the case of `CN(C/C=C/C#CC(C)(C)C)Cc1cccc2ccccc12`, the efficacy in assay [1] was -24.6%. For the same compound, the result in assay [2], in assay [3], in assay [4] and in assay [6] was inactive. The AC50 in assay [5] was 28.2 µM (active).
Take `COC(=O)CCc1ccc(OCC(O)CNC(C)C)cc1` (centres undefined): the efficacy in assay [1] was 35.4%. Moreover, the compound was classed as inactive in assay [2], in assay [3], in assay [4] and in assay [6]. In assay [5], the AC50 is 22.4 µM (active).
For `C[C@@H](O)[C@H]1C(=O)N2C(C(=O)O)=C(S[C@@H]3CN[C@H](CNS(N)(=O)=O)C3)[C@H](C)[C@H]12`, in assay [1], the efficacy is 41.5%. The call in assay [2], in assay [3], in assay [4], in assay [5] and in assay [6] was inactive.
For `COc1cc2nc(N3CCN(C(=O)C4COc5ccccc5O4)CC3)nc(N)c2cc1OC` (centres undefined), in assay [1], the efficacy is 97.9%. Also, the outcome in assay [2], in assay [3] and in assay [4] was inactive. Besides, the AC50 in assay [5] and in assay [6] was 15.8 µM (active) in each case.
Turning to `O=C(O)CCNC(=O)c1ccc(N=Nc2ccc(O)c(C(=O)O)c2)cc1`, the efficacy in assay [1] is -11.9%. Further, the result in assay [2], in assay [3], in assay [4], in assay [5] and in assay [6] was inactive.
As to `CC[C@@H]([C@H](C)O)n1ncn(-c2ccc(N3CCN(c4ccc(OC[C@@H]5CO[C@@](Cn6cncn6)(c6ccc(F)cc6F)C5)cc4)CC3)cc2)c1=O`, the efficacy in assay [1] was 27.6%. The half-maximal activity concentration (AC50) is 10 µM (active) in assay [2], 4.47 µM (active) in assay [5] and 3.98 µM (active) in assay [6]. Further, the call in assay [3] and in assay [4] was inactive.
With `Nc1nnc(-c2cccc(Cl)c2Cl)c(N)n1`, the efficacy in assay [1] was -18.2%. For the same compound, the compound was classed as inactive in assay [2], in assay [3], in assay [4], in assay [5] and in assay [6].
In the case of `COCCCC/C(=N\OCCN)c1ccc(C(F)(F)F)cc1`, the efficacy in assay [1] is 124%. Further, the result in assay [2], in assay [3] and in assay [4] was inactive. In addition, the concentration at half-maximal activity (AC50) is 15.8 µM (active) in assay [5] and 14.1 µM (active) in assay [6].
`CCCN(CCc1cccs1)[C@H]1CCc2c(O)cccc2C1`: in assay [1], the efficacy is -47.6%. The compound was called inactive in assay [2], in assay [3] and in assay [4]. The AC50 in assay [5] and in assay [6] was 25.1 µM (active) each time.
As to `CN(C)CC[C@@H](c1ccc(Br)cc1)c1ccccn1`, the efficacy in assay [1] was 34.2%. Moreover, the compound was called inactive in assay [2], in assay [3], in assay [4] and in assay [6]. Besides, the AC50 in assay [5] is 39.8 µM (active).
With `CCC(C)n1ncn(-c2ccc(N3CCN(c4ccc(OC[C@H]5CO[C@](Cn6cncn6)(c6ccc(Cl)cc6Cl)O5)cc4)CC3)cc2)c1=O` (some centres undefined), in assay [1], the efficacy is 13.1%. For the same compound, the AC50 in assay [2] was 5.01 µM (active); in assay [4], 2 µM (active). Also, the outcome in assay [3], in assay [5] and in assay [6] was inactive.
`CC(C)(C)NC(=O)[C@@H]1CN(Cc2cccnc2)CCN1C[C@@H](O)C[C@@H](Cc1ccccc1)C(=O)N[C@H]1c2ccccc2C[C@H]1O`: the efficacy in assay [1] is -17.5%. For the same compound, the compound was called inactive in assay [2], in assay [3], in assay [4], in assay [5] and in assay [6].
With `CO[C@H]1C=CO[C@@]2(C)Oc3c(C)c(O)c4c(O)c(c(/C=N/N5CCN(C)CC5)c(O)c4c3C2=O)NC(=O)/C(C)=C\C=C[C@H](C)[C@H](O)[C@@H](C)[C@@H](O)[C@@H](C)[C@H](OC(C)=O)[C@@H]1C`, in assay [1], the efficacy was 60.3%. Further, the result in assay [2], in assay [3], in assay [4], in assay [5] and in assay [6] was inactive.
Take `CN1CCc2cccc3c2[C@H]1Cc1ccc(O)c(O)c1-3`: in assay [1], the efficacy was 61.6%. Moreover, the result in assay [2], in assay [3] and in assay [4] was inactive. The AC50 in assay [5] and in assay [6] was 28.2 µM (active) in each case.
For `COC(=O)Nc1nc2ccc(C(=O)c3ccccc3)cc2[nH]1`, the efficacy in assay [1] was 81.3%. The AC50 in assay [2] is 5.62 µM (active); in assay [5], 1.41 µM (active); in assay [6], 1.26 µM (active). The outcome in assay [3] and in assay [4] was inactive.
For the compound `CCC1C(=O)OCC1Cc1cncn1C` (centres undefined), the efficacy in assay [1] is -25.5%. Besides, the compound was called inactive in assay [2], in assay [3], in assay [4], in assay [5] and in assay [6].
As to `COc1ccc(-c2cc(=S)ss2)cc1`, in assay [1], the efficacy was -17.7%. The compound was called inactive in assay [2], in assay [3], in assay [4], in assay [5] and in assay [6].
